# These entries were drawn from the full list.
# aSyn UTR act: Activators working through SNCA 5'UTR binding (MLPCN). alpha-synuclein 5'UTR reporter, activators screen. activity score, % (tested at 7.5 µM), hits read low. 7.1% of 300,000 active; in the data active = activity score below about -60%
# Active calls of the source: *.
SMILES,aSyn UTR act
COc1cc(Cl)ccc1OCc1cc(C(=O)NCc2cc(C(C)C)no2)no1,-147*
COc1cccc(CNC(C)C(=O)Nc2ccc3c(c2)OCCO3)c1 (configuration not stated),-89*
Cc1cccc(/C(N)=N/OC(=O)c2ccoc2C)c1,-116*
CC(/C=N/Nc1nc(C)cc(=O)[nH]1)=C\c1ccccc1,-67*
O=C(COc1ccc(F)cc1Br)NCc1ccccn1,-88*
Fc1ccc(/C=N/Nc2nccnc2Cl)cc1,-120*
CC(=O)Nc1nnc(-c2ccc3c(c2)CCCC3)o1,-67*
C=C(C)CNC(=O)c1ccc2nc(Cc3ccc(OC)cc3)oc2c1,-178*
Cc1ccc(/C=c2/sc3n(c2=O)CCCN=3)o1,-143*
COc1ccc(/C=C/C(=O)NC2CCCCCCC2)cc1S(=O)(=O)N1CCOCC1,-112*
CCC1=Nc2cc(C(=O)NCCCOC)ccc2Sc2ccccc21,74
O=C1Nc2ccc3sc4ccccc4c3c2C1=O,-69*
Cc1nc(C)c(-c2csc(Nc3ccc(F)cc3)n2)s1,-152*
CCc1ccc(-c2nc(CCl)cs2)cc1,-123*
Clc1ccc(C2=Nc3cc(Cl)ccc3OC2)cc1,-206*
O=C(CSc1ncnc2nc[nH]c12)c1ccccc1,-87*
COc1ccc(-c2noc(CSc3nnc(CCc4ccccc4)n3-c3ccccc3)n2)cc1OC,52
COc1ccc(-c2cc(C(=O)Nc3ccc(C)cc3)no2)cc1,-71*
CCc1ccc(NC(=O)c2ccccc2SC)cc1,-177*
Cc1ccccc1-c1noc(C2CCCCC2)n1,-71*
O=C(Nc1cccnc1)Nc1ccc(Br)cc1Cl,-68*
Cc1ccn2cc(-c3cccc(NC(=O)c4cccs4)c3)nc2c1,-85*
COc1ccc(/C=C/C(=O)c2ccccn2)cc1,-98*
S=c1nc[nH]c2nc[nH]c12,67
Cc1ccc2cc(CN(CC3CCCO3)S(=O)(=O)c3ccc4c(c3)OCCO4)c(=O)[nH]c2c1C (configuration not stated),-108*
SMILES,aSyn UTR act
Cc1ccsc1C(=O)NCCc1c[nH]c2ccccc12,-123*
COc1cc(/C=N/n2cnnc2)ccc1OS(=O)(=O)c1ccccc1[N+](=O)[O-],-178*
C(=N\Nc1cc(N2CCCCC2)ncn1)/c1ccco1,-129*
O=C(N/N=C/c1cc([N+](=O)[O-])ccc1Cl)c1cnccn1,81
S=C(NN=C1CCCCCC1)Nc1ccc(Cl)cc1,-71*
Cc1ccc(NC(=O)NC(=S)NC(=O)c2ccccc2)cc1,-125*
CCCOc1ccc(OCCSc2ncccn2)cc1,-167*
C/C(=N\OC(=O)NC(C)C)c1sc(-c2ccc(Cl)cc2)nc1C,-154*
C=CCNCCCCOc1ccc(OCc2ccccc2)cc1,-80*
CNC(=O)c1ccc(-c2ccc(F)cc2)s1,-101*
O=C(Nc1nc(COc2ccccc2)cs1)C12CC3CC(CC(C3)C1)C2,-147*
COc1ccc(C(=O)n2c(N)nc3ccccc32)cc1OC,-177*
C(/C=C/c1ccccc1)=N/N1CCN(c2ccccc2)CC1,-136*
N/C(=N\OC(=O)c1ccc(Cl)cc1Cl)c1ccncc1,-112*
C/C(=N\NC(=O)c1ccco1)c1ccc(NC(=O)c2cccs2)cc1,-106*
Cc1nc2cc(NCc3ccc(Cl)cc3)ccc2n1C,-67*
Cc1ccc(NC(=O)c2ccc(OC(=O)c3cc4ccccc4o3)cc2)cc1,-124*
Cc1onc(-c2ccccc2)c1C(=O)NC(=S)NNC(=O)c1ccc(O)cc1O,64
NC(=O)c1oc2ccccc2c1NC(=O)C1COc2ccccc2O1 (configuration not stated),-86*
O=c1oc2ccccc2cc1-c1nc2c(s1)CCCC2,44
CCOc1ccc(NC(=O)c2ccccc2O)cc1,-66*
Cc1cccc(C(=O)O/N=C(\N)c2ccc(Cl)cc2)c1,-108*
Cc1onc(-c2c(Cl)cccc2Cl)c1C(=O)N/N=C(\N)COc1ccc(Cl)cc1,89
COc1ccc(-c2nnc(NC(=O)C3CCCO3)s2)cc1 (configuration not stated),-112*
COc1cccc(Cn2c(N)c(C#N)c3nc4ccccc4nc32)c1OC,53
SMILES,aSyn UTR act
Cc1ccc(C(=O)C[n+]2ccc(Cc3ccccc3)cc2)cc1,61
O=C(O)c1ccc(COc2ccc(CO)cc2Cl)cc1,-92*
COc1ccccc1CNc1ccc(Br)cn1,-113*
O=C(Nc1nccs1)c1ccc(Br)cc1,-161*
CC(=O)Nc1nc(-c2ccc3c(c2)CC(C)N3C(=O)C2CC2)c(C)s1 (configuration not stated),-295*
COc1ccc(-c2cccc(C(=O)N3CCOCC3)c2)cc1,-80*
Cc1nn(-c2ccccc2Cl)c(Cl)c1/C=N/Nc1nc2ccccc2s1,69
Cc1occc1C(=O)NNC(=O)c1ccccc1C(=O)O,-74*
c1ccc(Sc2cnc3ccccc3n2)cc1,-169*
c1ccc(-c2csc(Nc3ccccn3)n2)cc1,-107*
c1ccc(Nc2nc(-c3ccncc3)cs2)cc1,-151*
Cc1ccccc1Nc1c(-c2ccccn2)nc2ccccn12,64
Fc1cccc(F)c1-c1nc(-c2ccncc2)no1,-142*
COc1ccc(CC(=O)c2ccc(O)cc2O)cc1,-85*
N=C1CCCN1CC(=O)c1ccc(Br)cc1,-87*
Cc1cccc(OCCOC(=O)c2c(-c3ccccc3)noc2C)c1,-97*
CC(C)Oc1ccc(C(=O)Nc2cccc3cccnc23)cc1,-136*
O=C(/C=C/c1ccco1)Nc1nnc(-c2ccco2)s1,-117*
CN(C(=O)c1cc2c(=O)n3ccccc3nc2n1C)C1CCCCC1,-90*
CCOc1cc(/C=C2/NC(=O)N(CC(=O)OC)C2=O)ccc1O,-66*
c1coc(CSc2ncnc3c2oc2ccccc23)c1,-91*
Cc1ccnc(NC(=S)NC(=O)c2cncc(Br)c2)c1,-81*
CNc1cccc2c1C(=O)c1ccccc1C2=O,-119*
COc1ccc(C2CC(c3cccs3)=Nc3ccccc3S2)cc1 (configuration not stated),-163*
CCOC(=O)N/N=C/c1cccc(Cl)c1Cl,-97*
SMILES,aSyn UTR act
Cc1cccc(N=CC=C2OC(C)(C)C(C)(C)O2)c1,-81*
CCOC(=O)Nc1ccc2c(C)cc(=O)oc2c1,-178*
CCOC(=O)c1sc(Nc2ccccc2Cl)nc1C,-184*
COc1ccc(CCNc2nnc(Sc3nnnn3-c3ccccc3)s2)cc1OC,120
COc1ccc(-c2cc3ccccc3oc2=O)cc1NC(=O)c1ccc(Br)o1,-94*
Nn1c(Nc2ccccc2)nc2ccccc21,-100*
COc1ccccc1C1C=C(c2ccc(C)cc2)Nc2nnnn21 (configuration not stated),-128*
CC1CCCN(C(=S)Nc2ccc(Nc3ccccc3)cc2)C1 (configuration not stated),-123*
N/C(=N\OC(=O)c1ccc2ccccc2c1)c1ccccn1,96
Cc1ccc(N2NC(C)(c3cccs3)NC2=S)cc1 (configuration not stated),-151*
COc1ccc(OCc2cc(C(=O)NCc3nc(C)cs3)no2)c(Cl)c1,-94*
Cc1ccc(S(=O)(=O)C2(C(=O)Nc3ccc(C(C)C)cc3)CC2)cc1,-77*
CC(C)(C)c1ccc(NC(=S)NCc2cccs2)cc1,-98*
O=C(NCCc1cccs1)C1CC(c2ccc([N+](=O)[O-])cc2)=NO1 (configuration not stated),-157*
COc1cccc(C(=O)Oc2c(CN3CCOCC3)cc(Cl)c3cccnc23)c1,89

# From PubChem
